Data on 7 compounds can be found in PubChem BioAssay (Tox21).

SMILES strings stand for the structures. A number with no mark means an inactive call. Inconclusive results are not listed. Calls of active or inactive are those of the source. Unless noted, calls follow the shape of the dose curve; as a rule, active = well fitted curve in the direction sought with a large enough effect in the repeat runs; inconclusive = weak or mixed curves; inactive = no such curve, though single readings can be large; an effect the other way counts as inactive or inconclusive.

Test [1] is described as follows: qHTS assay to identify small molecule agonists of the hypoxia (HIF-1) signaling pathway - cell viability counter screen (AID 1224844; calls by dose curve; also: nearly all actives have a fitted effect of over 50% in size; also: potency is read from the fitted curve at half-maximal effect). In short, it runs like this:
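Cytotoxicity was measured in parallel with the HRE-driven beta-lactamase readout: after 17 hrs of compound exposure at 37C, HRE-bla ME-180 cells received CellTiter-Glo and luminescence was recorded 30 min later.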
Background: Quantitative high-throughput screening tests each substance at several concentrations.

Test [2] is described as follows: qHTS assay to identify small molecule agonists of H2AX (AID 1224845; active = well fitted activation curve with a large enough effect in the signal ratio in the repeat runs, not every such curve was filed as active; the % refers to the signal ratio). In short, it runs like this: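 Wild-type CHO-K1 cells plated overnight, then exposed 3 hr at 37C to compounds at 15 concentrations (0.76% DMSO). Lysed, then HTRF anti-pH2AX(S139)-cryptate/anti-H2AX-d2 detection after 24 hr at room temperature; emissions 665 and 620 nm.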
Test [3] is described as follows: qHTS assay to identify small molecule agonists of the hypoxia (HIF-1) signaling pathway (AID 1224846; active = well fitted activation curve with a large enough effect in the signal ratio in the repeat runs, not every such curve was filed as active; the % refers to the signal ratio). The method, boiled down: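 Compounds from the Tox21 10K library, dissolved in DMSO, are tested for induction of a hypoxia response element–controlled beta-lactamase reporter in ME-180 cells. Exposure lasts 17 hrs at 37C after a 5 hr settling period, followed by CCF4-AM FRET substrate.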

The nature of test [4]: qHTS RealTime-Glo MT Cell Viability Assay in HepG2 cells - 24 hour (AID 1224867). Also: nearly all actives have a fitted effect of over 50% in size. The method, boiled down:
(§1)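 Viability was tracked continuously by NanoLuc luminescence from prosubstrate reduced by living HepG2 cells, at successive time points over 40 h of compound exposure. Cells with reagent were preincubated 5 h at 37 °C before compound addition.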

Test [5] is described as follows: A CellTox Green Cytotoxicity Assay to monitor cytotoxicity in HEK293 cells - 0 hour (AID 1224869). Also: nearly all actives have a fitted effect of over 50% in size. In short, it runs like this: (§2)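 Cells (HEK293, 600/well) and dye reagent are dispensed together. After 5 h at 37 C, 23 nL compound is pinned in. Plates stay at 37 C for 40 h with fluorescence read at 0h, 8h, 16h, 24h, 32h and 40h.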
A short description of test [6]: qHTS RealTime-Glo MT Cell Viability Assay in HepG2 cells - 40 hour (AID 1224870). Also: nearly all actives have a fitted effect of over 50% in size. The method, boiled down: (§3)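 HepG2 cells mixed with RealTime-Glo MT reagents (NanoLuc plus cell-permeant prosubstrate) were seeded at 600 cells/well, incubated 5 h at 37 C/5% CO2, then pinned with compounds in DMSO; nonlytic luminescence tracked viability during 40 h treatment.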
Test [7] is described as follows: A CellTox Green Cytotoxicity Assay to monitor cytotoxicity in HEK293 cells - 40 hour (AID 1224871). Also: nearly all actives have a fitted effect of over 45% in size. Also: potency is read from the fitted curve at half-maximal effect. The method, boiled down: as §2
Test [8] in a line: qHTS RealTime-Glo MT Cell Viability Assay in HEK293 cells - 16 hour (AID 1224872). Also: nearly all actives have a fitted effect of over 50% in size. Also: potency is read from the fitted curve at half-maximal effect. In short, it runs like this:
(§4)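 Viability tracked continuously by luminescence as live cells reduce a prosubstrate for NanoLuc; HEK293 cells preincubated 5 h, compound-treated at 37 C, and read at 0, 8, 16, 24, 32 and 40 h.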

A short description of test [9]: qHTS RealTime-Glo MT Cell Viability Assay in HepG2 cells - 8 hour (AID 1224873). Also: nearly all actives have a fitted effect of over 55% in size. In short, it runs like this:
as §3

The nature of test [10]: A CellTox Green Cytotoxicity Assay to monitor cytotoxicity in HEK293 cells - 24 hour (AID 1224875). Also: nearly all actives have a fitted effect of over 45% in size. The method, boiled down:
as §2

Test [11] is described as follows: A CellTox Green Cytotoxicity Assay to monitor cytotoxicity in HepG2 cells - 16 hour (AID 1224876). Also: nearly all actives have a fitted effect of over 45% in size. In short, it runs like this: (§5)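 Cells and non-lytic dye reagent are dispensed together (600 HepG2 cells/well) and incubated 5 h before DMSO compound transfer. Kinetic fluorescence is then recorded in the same wells during 40 h at 37 C.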
Test [12] can be described thus: qHTS RealTime-Glo MT Cell Viability Assay in HepG2 cells - 32 hour (AID 1224877). Also: nearly all actives have a fitted effect of over 55% in size. The method, boiled down:
as §1

The nature of test [13]: A CellTox Green Cytotoxicity Assay to monitor cytotoxicity in HepG2 cells - 24 hour (AID 1224878). Also: nearly all actives have a fitted effect of over 45% in size. In short, it runs like this: as §5
Test [14] can be described thus: A CellTox Green Cytotoxicity Assay to monitor cytotoxicity in HepG2 cells - 40 hour (AID 1224879). Also: nearly all actives have a fitted effect of over 40% in size. The method, boiled down: as §5
Test [15] can be described thus: qHTS RealTime-Glo MT Cell Viability Assay in HEK293 cells - 0 hour (AID 1224880). The method, boiled down: (§6)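 Real-time viability in HEK293: signal arises when living cells convert a prosubstrate for NanoLuc in the medium, so luminescence tracks viable cell number. Compound (23 nL, DMSO) added 5 h post-seeding; kinetic reads at 0–40 h, 37 C.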
Test [16] can be described thus: qHTS RealTime-Glo MT Cell Viability Assay in HEK293 cells - 32 hour (AID 1224868). Also: nearly all actives have a fitted effect of over 50% in size. Also: potency is read from the fitted curve at half-maximal effect. In short, it runs like this: as §4
Test [17] in a line: qHTS RealTime-Glo MT Cell Viability Assay in HEK293 cells - 40 hour (AID 1224874). Also: nearly all actives have a fitted effect of over 50% in size. Also: potency is read from the fitted curve at half-maximal effect. The following applies: RealTime-Glo luminescence; max response: stronger effect = lower value. In short, it runs like this: as §6
Test [18] is described as follows: qHTS assay to identify small molecule agonists of H2AX - cell viability counter screen (AID 1224847; calls by dose curve; also: top concentration of the series differs between compounds; nearly all actives have a fitted effect of over 30% in size). In short, it runs like this:
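Viability of CHO-K1 (wild type) cells after 3 hr compound exposure was measured by CellTiter-Glo luminescence.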

Test [19] in a line: qHTS assay to identify small molecule antagonists of the estrogen related receptor (ERR) signaling pathway from Tox21 library (AID 1224848). Also: nearly all actives have a fitted effect of over 50% in size. The method, boiled down:
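First, 2,000 ERR cells per well were plated and held 6 h at 37 C/5% CO2. Next, compounds in DMSO were pinned in and left 18 h at 37 C. Finally, ONE-Glo was added and luminescence read after 30 min at room temperature.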

Test [20] is described as follows: qHTS assay to identify small molecule agonists of the estrogen related receptor (ERR) signaling pathway from Tox21 library (AID 1224849; calls by dose curve; also: nearly all actives have a fitted effect of over 15% in size). Particulars: ERR reporter cell line, ONE-Glo luciferase, 18 h; at 92.4 µM (top of the series) unless noted. The method, boiled down:
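Cells carrying the ERR reporter were plated and allowed to settle for 6 h, exposed to library compounds for 18 h at 37 C, then lysed with ONE-Glo and luminescence measured.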
% is scaled to controls: 0 for no effect and ±100 for the full control effect.

Regarding `N#CCCl`, the Potency result in test [1], in test [2], in test [3], in test [4], in test [5] and in test [6] was “inactive” throughout. The Potency result in test [7], in [8], in test [9], in test [10], in test [11] and in [12] was “inactive” throughout. Moreover, the Potency entry in test [13], in [14] and in test [15] was “inactive” in each case.
With `CC(C)N(C(=O)SC/C(Cl)=C/Cl)C(C)C`, the Potency entry in test [1], in test [2], in test [3], in test [4], in [16] and in test [5] was “inactive” throughout. For the same compound, the Potency entry in test [6], in test [9], in test [10], in test [11], in test [12] and in [13] was “inactive” each time. The Potency result in test [14] and in test [15] was “inactive” in each case. The Potency in [7] is 43.9 µM (active). Further, in [17], the max response was -22.2%.
`Nc1c(Cl)c(Cl)c(Cl)c(Cl)c1Cl`: the Potency entry in test [1], in test [2], in [3], in [18], in test [4] and in [16] was “inactive” in each case. The Potency entry in test [5], in test [6], in [7], in [8], in test [9] and in test [10] was “inactive” in each case. For the same compound, the Potency result in test [12] and in test [15] was “inactive” throughout. The max response in test [17] was -2.22%.
Turning to `Cc1c([N+](=O)[O-])c(C)c([N+](=O)[O-])c(C(C)(C)C)c1[N+](=O)[O-]`, the Potency in test [1] is 24.5 µM (active). Also, the Potency entry in [2], in [3], in test [19], in [4], in [16] and in test [5] was “inactive” each time. The Potency result in test [6], in [7], in test [8], in test [9], in test [10] and in test [11] was “inactive” throughout. For the same compound, the Potency entry in [12], in test [13], in [14] and in test [15] was “inactive” each time. The activity change, positive = activation in [20] was -4.01%. For the same compound, the max response in [17] was -20%.
As to `ClC(Cl)C(Cl)(Cl)Cl`, the Potency entry in test [1], in test [2], in [3], in test [18], in test [4] and in [16] was “inactive” in each case. The Potency result in test [5], in [6], in [7], in test [8], in test [9] and in test [10] was “inactive” each time. In addition, the Potency entry in test [12], in test [13], in test [14] and in test [15] was “inactive” throughout. Besides, the max response in test [17] is 0.191%.
On to `O=C(NC(=O)c1c(F)cccc1F)Nc1ccc(Oc2ccc(C(F)(F)F)cc2Cl)cc1F`, for which the Potency result in [1], in [2], in test [3], in test [4], in test [5] and in test [6] was “inactive” in each case. In addition, the Potency entry in test [7], in test [9], in [10], in test [11], in test [12] and in test [13] was “inactive” throughout. For the same compound, the Potency entry in test [14] and in test [15] was “inactive” each time. Besides, the results for the Potency in test [16], in test [8] and in test [17] were 43.6 µM (active), 24.5 µM (active) and 43.6 µM (active), respectively.
On to `Cc1c([N+](=O)[O-])cc2c(c1[N+](=O)[O-])C(C)(C)CC2(C)C`, for which the Potency entry in [1], in [2], in test [3], in test [4], in test [16] and in test [5] was “inactive” each time. The Potency result in test [6], in [8], in test [9], in test [10], in [11] and in [12] was “inactive” throughout. The Potency result in test [13], in test [14] and in test [15] was “inactive” throughout. Besides, the activity change, positive = activation in [20] is -30.3%. Further, in test [17], the max response was -1.57%.
